# Like-named read-outs stand apart in the source and are kept apart here.
# What was measured:
# Design in all cases: species or system human, MV4-11 + K-562 + COLO205 + SK-N-BE2 + OVCAR-8
# EGFR = details: read-out: apparent Kd, n = 1
# RIPK2 = details: read-out: apparent Kd, n = 1
# PIK3CD = details: read-out: apparent Kd; compound concentrations: 100 nM and 1000 nM (sheet 'Samples'), CATDS: 0.982888258017659; n = 1
# EPHA1 = details: read-out: apparent Kd, compound concentrations: 100 nM and 1000 nM (sheet 'Samples'), n = 1
# EPHA2 = details: read-out: apparent Kd; compound concentrations: 100 nM and 1000 nM (sheet 'Samples'), CATDS: 6.7925989209778895E-2; n = 1
# EPHA4 = details: read-out: apparent Kd; compound concentrations: 100 nM and 1000 nM (sheet 'Samples'), CATDS: 7.2128070641764394E-2; n = 1
# EPHA5 = details: read-out: apparent Kd; compound concentrations: 100 nM and 1000 nM (sheet 'Samples'), CATDS: 6.7106289127757499E-2; n = 1
# EPHA7 = details: read-out: apparent Kd; compound concentrations: 100 nM and 1000 nM (sheet 'Samples'), CATDS: 5.7157289588894301E-2; n = 1
# EPHB2 = details: read-out: apparent Kd; compound concentrations: 100 nM and 1000 nM (sheet 'Samples'), CATDS: 6.4850076698592204E-2; n = 1
# EPHB4 = details: read-out: apparent Kd; compound concentrations: 100 nM and 1000 nM (sheet 'Samples'), CATDS: 0.111344717085302; n = 1
# FLT4 = details: read-out: apparent Kd, compound concentrations: 100 nM and 1000 nM (sheet 'Samples'), n = 1
# MAPK14 = details: read-out: apparent Kd; compound concentrations: 100 nM and 1000 nM (sheet 'Samples'), CATDS: 5.8794914903048702E-2; n = 1
# MAPKAPK2 = details: read-out: apparent Kd; compound concentrations: 100 nM and 1000 nM (sheet 'Samples'), CATDS: 6.3284106262713205E-2; n = 1
# NNT = details: read-out: apparent Kd; compound concentrations: 100 nM and 1000 nM (sheet 'Samples'), CATDS: 5.7006998713096203E-2; n = 1
# RET = details: read-out: apparent Kd, compound concentrations: 100 nM and 1000 nM (sheet 'Samples'), n = 1
# MAP2K5 = details: read-out: apparent Kd, n = 1
# EPHB6 = details: read-out: apparent Kd; compound concentrations:100 nM and 1000 nM (sheet 'Samples'); n = 1
# ERBB3 = details: read-out: apparent Kd; compound concentrations: 100 nM and 1000 nM (sheet 'Samples'), CATDS: 6.7979180467830594E-2; n = 1
# FYN = details: read-out: apparent Kd, compound concentrations: 100 nM and 1000 nM (sheet 'Samples'), n = 1
# HCK = details: read-out: apparent Kd; compound concentrations: 100 nM and 1000 nM (sheet 'Samples'), CATDS: 0.242489240886436; n = 1
# LCK = details: read-out: apparent Kd, compound concentrations: 100 nM and 1000 nM (sheet 'Samples'), n = 1
# LYN = details: read-out: apparent Kd; compound concentrations: 100 nM and 1000 nM (sheet 'Samples'), CATDS: 8.32238060167768E-2; n = 1
# RIPK3 = details: read-out: apparent Kd, compound concentrations: 100 nM and 1000 nM (sheet 'Samples'), n = 1
# SRC = details: read-out: apparent Kd; compound concentrations: 100 nM and 1000 nM (sheet 'Samples'), CATDS: 0.138583252116979; n = 1
# YES1 = details: read-out: apparent Kd; compound concentrations: 100 nM and 1000 nM (sheet 'Samples'), CATDS: 0.11029012837176901; n = 1
# EPHB3 = details: read-out: apparent Kd; compound concentrations: 100 nM and 1000 nM (sheet 'Samples'), CATDS: 9.8269686784854801E-2; n = 1
# TGFBR2 = details: read-out: apparent Kd; compound concentrations: 100 nM and 1000 nM (sheet 'Samples'), CATDS: 0.121800483782391; n = 1
# FER = details: read-out: apparent Kd; compound concentrations: 100 nM and 1000 nM (sheet 'Samples'), CATDS: 0.23966612691904199; n = 1
# IGF1R = details: read-out: apparent Kd; compound concentrations: 100 nM and 1000 nM (sheet 'Samples'), CATDS: 0.234502945323845; n = 1
# INSR = details: read-out: apparent Kd; compound concentrations: 100 nM and 1000 nM (sheet 'Samples'), CATDS: 0.33480579514984299; n = 1
# JAK2 = details: read-out: apparent Kd; compound concentrations: 100 nM and 1000 nM (sheet 'Samples'), CATDS: 0.21851313363519401; n = 1
# FGFR1 = details: read-out: apparent Kd; compound concentrations:100 nM and 1000 nM (sheet 'Samples'); n = 1
# PIK3C2A = details: read-out: apparent Kd; compound concentrations:100 nM and 1000 nM (sheet 'Samples'); n = 1
# FLT3 = details: read-out: apparent Kd, compound concentrations: 100 nM and 1000 nM (sheet 'Samples'), n = 1
# MAP4K1 = details: read-out: apparent Kd; compound concentrations: 100 nM and 1000 nM (sheet 'Samples'), CATDS: 0.115744032998791; n = 1
# MAP4K2 = details: read-out: apparent Kd; compound concentrations: 100 nM and 1000 nM (sheet 'Samples'), CATDS: 7.8376321207257696E-2; n = 1
# MAP4K3 = details: read-out: apparent Kd; compound concentrations: 100 nM and 1000 nM (sheet 'Samples'), CATDS: 7.2653483868183794E-2; n = 1
# MAP4K5 = details: read-out: apparent Kd; compound concentrations: 100 nM and 1000 nM (sheet 'Samples'), CATDS: 9.0249941941856496E-2; n = 1
# TNIK = details: read-out: apparent Kd, compound concentrations: 100 nM and 1000 nM (sheet 'Samples'), n = 1
# TNK1 = details: read-out: apparent Kd; compound concentrations: 100 nM and 1000 nM (sheet 'Samples'), CATDS: 9.7568423036534901E-2; n = 1
# MYLK3 = details: read-out: apparent Kd; compound concentrations: 100 nM and 1000 nM (sheet 'Samples'), CATDS: 0.63148030600185001; n = 1
# TTK = details: read-out: apparent Kd; compound concentrations: 100 nM and 1000 nM (sheet 'Samples'), CATDS: 0.19017518811714801; n = 1
# MAP3K1 = details: read-out: apparent Kd; compound concentrations: 100 nM and 1000 nM (sheet 'Samples'), CATDS: 0.23263789115969999; n = 1
# PDGFRB = details: read-out: apparent Kd; compound concentrations: 100 nM and 1000 nM (sheet 'Samples'), CATDS: 0.24481499220571501; n = 1
# TTN = details: read-out: apparent Kd; compound concentrations: 100 nM and 1000 nM (sheet 'Samples'), CATDS: 0.29545284543589501; n = 1
# [1] = compound concentrations:100 nM and 1000 nM (sheet 'Samples')
smiles,measurement,setting,value
CS(=O)(=O)CCNCc1coc(-c2ccc3ncnc(Nc4ccc(OCc5ccccc5)cc4)c3c2)c1 [GW566221B],potency estimated from few doses,"EGFR; compound concentrations: 100 nM and 1000 nM (sheet 'Samples'), CATDS: 0.90978509927548601",43.8 nM
same,potency estimated from few doses,"RIPK2; compound concentrations: 100 nM and 1000 nM (sheet 'Samples'), CATDS: 0.34472781375122202",839 nM
Cl.O=S(=O)(c1cccc(F)c1)c1ccc(Nc2ncnc3cc(Br)sc23)cc1Cl [GSK306886A],potency estimated from few doses,"EGFR; compound concentrations: 100 nM and 1000 nM (sheet 'Samples'), CATDS: 0.33527903035184697",1350 nM
same,potency estimated from few doses,PIK3CD,11.9 nM
COc1cc2ncnc(Nc3cccc(Cl)c3F)c2cc1O[C@H]1CC[C@H]([C@@H]2NCCNC2=O)CC1 [BI00133844],potency estimated from few doses,"EGFR; compound concentrations: 100 nM and 1000 nM (sheet 'Samples'), CATDS: 0.60963151876595101",15.4 nM
same,potency estimated from few doses,EPHA1; CATDS: 0.101565778514596,403 nM
same,potency estimated from few doses,EPHA2,1060 nM
same,potency estimated from few doses,EPHA4,898 nM
same,potency estimated from few doses,EPHA5,1090 nM
same,potency estimated from few doses,EPHA7,1800 nM
same,potency estimated from few doses,EPHB2,1200 nM
same,potency estimated from few doses,EPHB4,332 nM
same,potency estimated from few doses,FLT4; CATDS: 5.9092612801250499E-2,1600 nM
same,potency estimated from few doses,MAPK14,1630 nM
same,potency estimated from few doses,MAPKAPK2,1290 nM
same,potency estimated from few doses,NNT,1810 nM
same,potency estimated from few doses,RET; CATDS: 0.20598352545457299,99 nM
Cl.O=C(O[C@H]1CN[C@H](C#Cc2cc3ncnc(Nc4ccc5c(cnn5Cc5ccccc5)c4)c3s2)C1)N1CCOCC1 [GSK200398A_KCGS],potency estimated from few doses,EGFR; [1],26.7 nM
same,potency estimated from few doses,MAP2K5; [1],2200 nM
same,potency estimated from few doses,RIPK2; [1],936 nM
COc1cc2ncnc(Nc3ccc(C)c(O)c3)c2cc1OC.Cl [GW410563A],potency estimated from few doses,"EGFR; compound concentrations: 100 nM and 1000 nM (sheet 'Samples'), CATDS: 0.29565759118255602",439 nM
same,potency estimated from few doses,RET; CATDS: 0.33989373739411199,326 nM
same,potency estimated from few doses,"RIPK2; compound concentrations: 100 nM and 1000 nM (sheet 'Samples'), CATDS: 0.37374612171419203",272 nM
Cc1cc(-c2ccco2)cc(C)c1/C=C/c1cncc(-c2nn[nH]n2)c1.Cl [GW458344A],potency estimated from few doses,EPHB6,401 nM
O=C(NCCCN1CCOCC1)c1cccc(Nc2nccc(Nc3ccc(Oc4ccccc4)cc3)n2)c1 [GW663929X],potency estimated from few doses,ERBB3,1550 nM
same,potency estimated from few doses,FYN; CATDS: 0.114580255038188,343 nM
same,potency estimated from few doses,HCK,96.7 nM
same,potency estimated from few doses,LCK; CATDS: 0.10096254508192699,455 nM
same,potency estimated from few doses,LYN,756 nM
same,potency estimated from few doses,"MAP2K5; compound concentrations: 100 nM and 1000 nM (sheet 'Samples'), CATDS: 7.7428617985082396E-2",947 nM
same,potency estimated from few doses,"RIPK2; compound concentrations: 100 nM and 1000 nM (sheet 'Samples'), CATDS: 0.16454989385531299",175 nM
same,potency estimated from few doses,RIPK3; CATDS: 6.5605703607897303E-2,1820 nM
same,potency estimated from few doses,SRC,236 nM
same,potency estimated from few doses,YES1,373 nM
CC(C)(C)c1ccc2nccc(Nc3cccc(O)c3)c2c1 [GW856795X],potency estimated from few doses,EPHA1; CATDS: 0.14534883893422801,443 nM
same,potency estimated from few doses,EPHB3,1450 nM
same,potency estimated from few doses,FYN; CATDS: 0.110039828887459,960 nM
same,potency estimated from few doses,RET; CATDS: 0.126385665807943,634 nM
same,potency estimated from few doses,"RIPK2; compound concentrations: 100 nM and 1000 nM (sheet 'Samples'), CATDS: 0.476664898558677",52 nM
same,potency estimated from few doses,RIPK3; CATDS: 0.215705247056383,192 nM
same,potency estimated from few doses,TGFBR2,703 nM
Fc1cccc(COc2ccc(Nc3ncnc4sc(-c5ccc[nH]5)cc34)cc2Cl)c1 [GW707818B],potency estimated from few doses,"EGFR; compound concentrations: 100 nM and 1000 nM (sheet 'Samples'), CATDS: 1",1030 nM
COc1cc2c(cc1Nc1nc(N3CCc4ccccc43)c3cc[nH]c3n1)N(C(=O)CN(C)C)CC2 [GSK2186269A],potency estimated from few doses,FER,915 nM
same,potency estimated from few doses,IGF1R,959 nM
same,potency estimated from few doses,INSR,493 nM
same,potency estimated from few doses,JAK2,1130 nM
COc1cc(OC)cc(-c2cc3cnc(N)nc3nc2NC(=O)NC(C)(C)C)c1 [PFE-PKIS_3],potency estimated from few doses,FGFR1,85.8 nM
same,potency estimated from few doses,PIK3C2A,2380 nM
CN(c1ccc(NC(=O)Nc2ccc(OC(F)(F)F)cc2)cc1)c1ccnc(Nc2cccc(S(N)(=O)=O)c2)n1 [GW806742X],potency estimated from few doses,FLT3; CATDS: 0.14801329572366401,336 nM
same,potency estimated from few doses,FLT4; CATDS: 0.285311181024344,122 nM
same,potency estimated from few doses,LCK; CATDS: 8.5117028494468894E-2,1110 nM
same,potency estimated from few doses,MAP4K1,536 nM
same,potency estimated from few doses,MAP4K2,1420 nM
same,potency estimated from few doses,MAP4K3,1830 nM
same,potency estimated from few doses,MAP4K5,951 nM
same,potency estimated from few doses,RET; CATDS: 0.14686027995557299,340 nM
same,potency estimated from few doses,TNIK; CATDS: 6.8078386206779196E-2,2360 nM
same,potency estimated from few doses,TNK1,783 nM
O=C1Nc2ccccc2/C1=C/Nc1ccc(-n2cncn2)cc1 [GW301789X],potency estimated from few doses,FLT3; CATDS: 0.22267825375754199,1370 nM
same,potency estimated from few doses,MYLK3,176 nM
same,potency estimated from few doses,TNIK; CATDS: 0.21425546336559301,1520 nM
same,potency estimated from few doses,TTK,2180 nM
O=C(Nc1n[nH]c2nc(-c3ccco3)c(Br)cc12)c1ccc(CN2CCCC2)cc1.O=C(O)[C@H](O)[C@@H](O)C(=O)O [SB-742352-AC],potency estimated from few doses,FLT3; CATDS: 0.23628807978612301,1550 nM
same,potency estimated from few doses,MAP3K1,1600 nM
same,potency estimated from few doses,PDGFRB,1430 nM
same,potency estimated from few doses,TTN,1010 nM
